Results from PubChem BioAssay AID1159580 (chemical genetic matrix, 2015).
Where “and” joins values, the source holds several entries; their conditions need not be identical. Equal values may be shown once. In all, about 5,500 compounds went through this assay and about 2,000 (36%) were called active. Another 18% or so got no clear call; they are omitted. No stated cut-off is given here; in the data, active means normalized growth mostly below about 0.91 (no sharp cut-off); inconclusive means no clear call, values can overlap the other calls; inactive means mostly above about 0.92. The list shows a part of the results.

Assay: chemical genetic growth profiling, strain panel (AID 1159580);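 further: tested at 20 µM; growth read once vehicle control cultures reached saturation at 30 °C; 1 = growth at the plate median or of vehicle wells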
Details: S. cerevisiae deletion strains, growth OD

Measured: normalized growth

C[N+]1(C)C2CC(OC(=O)[C@@H](CO)c3ccccc3)CC1C1OC12 (some centres not stated)
inactive: locus YAL021C, strain ccr4, stronger effect = lower value 0.987 | locus YAL026C, strain drs2, stronger effect = lower value 0.999 | locus YAL030W, strain snc1, stronger effect = lower value 0.968 | locus YBL061C, strain skt5, stronger effect = lower value 0.98 | locus YBR009C, strain hhf1, stronger effect = lower value 0.955 | locus YBR021W, strain FUR4, stronger effect = lower value 1.04 | locus YBR023C, strain chs3, stronger effect = lower value 0.958 | locus YBR171W, strain sec66, stronger effect = lower value 0.951 | locus YBR229C, strain ROT2, stronger effect = lower value 1.01 | locus YBR231C, strain swc5, stronger effect = lower value 0.982 | locus YBR279W, strain paf1, stronger effect = lower value 0.986 | locus YCL011C, strain gbp2, stronger effect = lower value 0.923 | locus YCL016C, strain dcc1, stronger effect = lower value 0.932 | locus YCL029C, strain bik1, stronger effect = lower value 1 | locus YCL061C, strain MRC1, stronger effect = lower value 0.977 | locus YCL069W, strain vba3, stronger effect = lower value 0.974 | locus YCR088W, strain abp1, stronger effect = lower value 0.989 | locus YDL005C, strain med2, stronger effect = lower value 0.989 | locus YDL035C, strain GPR1, stronger effect = lower value 1.02 | locus YDL040C, strain nat1, stronger effect = lower value 0.994 | locus YDL074C, strain BRE1, stronger effect = lower value 1.05 | locus YDL101C, strain DUN1, stronger effect = lower value 1.01 | locus YDL185W, strain tfp1, stronger effect = lower value 1.01 | locus YDL192W, strain arf1, stronger effect = lower value 1.03 | locus YDR001C, strain nth1, stronger effect = lower value 0.975 | locus YDR069C, strain doa4, stronger effect = lower value 0.977 | locus YDR101C, strain arx1, stronger effect = lower value 0.99 | locus YDR137W, strain rgp1, stronger effect = lower value 0.924 | locus YDR159W, strain sac3, stronger effect = lower value 1 | locus YDR162C, strain NBP2, stronger effect = lower value 1.02 | locus YDR195W, strain ref2 1.01 | locus YDR297W, strain sur2, stronger effect = lower value 0.976 | locus YDR318W, strain mcm21, stronger effect = lower value 1.03 | locus YDR334W, strain swr1, stronger effect = lower value 0.933 | locus YDR335W, strain msn5, stronger effect = lower value 0.968 | locus YDR388W, stronger effect = lower value 1.01 | locus YDR392W, strain spt3, stronger effect = lower value 0.934 | locus YDR502C, strain sam2, stronger effect = lower value 1.03 | locus YEL003W, strain gim4, stronger effect = lower value 0.996 | locus YEL037C, strain rad23, stronger effect = lower value 0.982 | locus YEL061C, strain CIN8 (second series), stronger effect = lower value 0.98 | locus YEL061C, strain CIN8, stronger effect = lower value 1.05 | locus YER015W, strain faa2, stronger effect = lower value 0.986 | locus YER016W, strain bim1, stronger effect = lower value 0.997 | locus YER110C, stronger effect = lower value 1.02 | locus YER111C, strain swi4, stronger effect = lower value 0.985 | locus YER155C, strain BEM2 (second series), stronger effect = lower value 1.02 | locus YER155C, strain BEM2, stronger effect = lower value 1.01 | locus YER167W, strain BCK2, stronger effect = lower value 1.03 | locus YFR010W, strain ubp6, stronger effect = lower value 0.978 | locus YGL078C, strain dbp3, stronger effect = lower value 1.01 | locus YGL086W, strain mad1, stronger effect = lower value 1 | locus YGL167C, strain pmr1, stronger effect = lower value 0.964 | locus YGL173C, strain kem1, stronger effect = lower value 0.969 | locus YGL227W, strain vid30, stronger effect = lower value 0.978 | locus YGL240W, strain doc1, stronger effect = lower value 1 | locus YGL248W, strain PDE1, stronger effect = lower value 1.01 | locus YGL253W, strain hxk2, stronger effect = lower value 0.97 | locus YGR135W, strain pre9, stronger effect = lower value 1.06 | locus YGR229C, strain SMI1, stronger effect = lower value 1.05 | locus YGR252W, strain gcn5, stronger effect = lower value 1.05 | locus YHR013C, strain ard1, stronger effect = lower value 0.957 | locus YHR027C, strain rpn1, stronger effect = lower value 0.957 | locus YHR030C, strain SLT2, stronger effect = lower value 1.02 and 1.03 | locus YHR079C, strain IRE1 (second series), stronger effect = lower value 1.02 | locus YHR079C, strain IRE1, stronger effect = lower value 1.03 | locus YHR094C, strain hxt1, stronger effect = lower value 1.01 | locus YHR129C, strain ARP1, stronger effect = lower value 1.01 | locus YHR142W, strain chs7, stronger effect = lower value 0.916 | locus YHR200W, strain rpn10, stronger effect = lower value 1.02 | locus YIL066C, strain RNR3, stronger effect = lower value 1.01 | locus YIL073C, strain SPO22, stronger effect = lower value 1.07 | locus YIL125W, strain kgd1, stronger effect = lower value 1.01 | locus YIR030C, strain dcg1, stronger effect = lower value 1.02 | locus YJL092W, strain hpr5, stronger effect = lower value 0.969 | locus YJL095W, strain BCK1 (second series), stronger effect = lower value 0.974 | locus YJL095W, strain BCK1, stronger effect = lower value 1.02 and 1.01 | locus YJL115W, strain asf1, stronger effect = lower value 0.958 | locus YJL129C, strain trk1, stronger effect = lower value 0.976 | locus YJL134W, strain LCB3, stronger effect = lower value 1 | locus YJL154C, strain vps35, stronger effect = lower value 0.975 | locus YJL164C, strain tpk1, stronger effect = lower value 1 | locus YJL166W, strain qcr8, stronger effect = lower value 0.959 | locus YJL168C, strain set2, stronger effect = lower value 1.01 | locus YJL187C, strain SWE1 (second series), stronger effect = lower value 1.01 | locus YJL187C, strain SWE1, stronger effect = lower value 0.976 | locus YJR043C, strain POL32, stronger effect = lower value 1.02
